Screening data from PubChem.
TROY signal inh: inhibitors of TROY-driven NF-kB signaling, primary screen, Q293 LMP1-TROYcd cells, NF-kB luciferase, uHTS; inhibition, % at 10 µM; Q293 LMP1-TROYcd NF-kB luciferase reporter, 4 h; AID 1347056, 2019; actives 0.98% (n = 360,000);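 active = compounds whose plate-normalised and pattern-corrected inhibition of the luciferase reporter signal at the single screening dose is 50% or more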
TWEAK Fn14 block: inhibitors of TWEAK-Fn14 signaling, primary screen, luciferase reporter cells, uHTS; actives 2% (n = 360,000); TWEAK-stimulated Fn14 reporter cells, luciferase luminescence, 8 h; inhibition, % at 10 µM; AID 1159606, 2016; in the data active = inhibition above about 50%
HSP90 refold inh: HSP90 inhibitors, primary screen, cell lysate, luminescence | Heat shock protein HSP 90 (rabbit reticulocyte lysate; luciferase refolding) | Rabbit reticulocyte lysate, luciferase refolding luminescence, 3 h | inhibition, % at 5.6 µM | actives 0.91% (n = 290,000) | AID 1789, 2009;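 active = inhibition above the screen-wide mean plus 3 SD, computed separately per campaign, cut at about 16% in these data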;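 also: 0% = DMSO wells and 100% = 60 µM geldanamycin wells; inhibitors lower the luminescence because luciferase stays unfolded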
LMP1 NFkB inh: EBV LMP1-driven NF-kappaB luciferase reporter inhibitors, primary screen, cell-based, luminescence, single point; LMP1-induced NF-kappaB luciferase reporter cells; inhibition, % at 12.5 µM; actives 0.69% (n = 350,000); in the data active = inhibition above about 41%; inconclusive = no clear call, values can overlap the other calls;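 also: 0% = neutral control wells and 100% = reference inhibitor control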
HSF1 inh: HSF1 inhibitors in luciferase reporter cells, primary screen, cell-based, NIH3T3, luminescence; NIH3T3-HGL HSE-luciferase, MG132-induced, luminescence 8 h; hits give low values; activity change, negative = inhibition, % at 7.5 µM (by protocol); actives 0.77% (n = 300,000); AID 2098, 2009;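 active = more than half of replicate wells show activity change below -50%, luminescence cut by over half; inconclusive = some wells, but at most half, below -50%; inactive = no replicate well below -50%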;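 also: luciferase reports HSF-1 transcriptional activity via heat shock element; 0% = median of DMSO wells and -100% = zero luminescence signal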
HSF1 activator: HSF-1 activators, primary screen, NIH3T3-HGL cells, MG132 stress, luminescence, single point | NIH3T3-HGL HSF-1 luciferase reporter, 8 h; 100% = twice DMSO control signal | activation, % at 9 µM | actives 1.7% (n = 300,000);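 active = mean replicate activation of at least 50% with a set share of replicates each reaching 50%; inconclusive = only one of those two conditions met; inactive = mean below 50% and too few replicates reaching it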;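 also: 0% = median of the neutral control wells and 100% = twice that signal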
HSP90 inh confirm: HSP90 inhibitors, confirmation, cell lysate, luminescence | shares compounds with HSP90 refold inh | rabbit reticulocyte lysate, luciferase refolding luminescence, 3 h | inhibition, % at 5.9 µM | actives 64% (n = 2,300) | AID 1846, 2009; in the data active = inhibition above about 18%;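 also: 0% = vehicle wells and 100% = reference inhibitor wells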
luciferase ctr: firefly luciferase inhibitors, HSP90 counter-screen, confirmation, artefact control for HSP90 inhibitor project, biochemical, luminescence, triplicate; shares compounds with HSP90 refold inh; purified native firefly luciferase; inhibition, % at 5.9 µM; actives 48% (n = 2,300); AID 1847, 2009;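 active = inhibition above the mean inhibition of all tested sample wells plus 3 SD, cut at about 10% in these data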;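 also: 0% = DMSO with luciferase and 100% = wells lacking luciferase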
Target sequence (P08659 whole entry, looked up): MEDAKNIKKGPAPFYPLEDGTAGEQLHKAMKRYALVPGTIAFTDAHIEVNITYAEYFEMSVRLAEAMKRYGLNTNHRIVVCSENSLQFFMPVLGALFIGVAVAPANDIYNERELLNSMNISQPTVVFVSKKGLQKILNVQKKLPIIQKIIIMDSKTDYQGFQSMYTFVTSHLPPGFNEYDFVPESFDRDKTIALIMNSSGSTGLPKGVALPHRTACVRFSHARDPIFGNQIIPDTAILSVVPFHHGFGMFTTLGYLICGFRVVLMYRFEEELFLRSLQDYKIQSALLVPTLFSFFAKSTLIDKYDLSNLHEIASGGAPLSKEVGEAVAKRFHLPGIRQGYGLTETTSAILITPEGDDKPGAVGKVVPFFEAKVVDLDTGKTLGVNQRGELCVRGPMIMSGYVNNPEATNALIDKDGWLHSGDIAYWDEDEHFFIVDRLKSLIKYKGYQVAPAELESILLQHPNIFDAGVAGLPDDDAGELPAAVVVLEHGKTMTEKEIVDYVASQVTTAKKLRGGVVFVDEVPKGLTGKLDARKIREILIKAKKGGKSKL
Numbers without * were called inactive. Rows were chosen to be rich in hits. Some 4.7% of all compounds tested hit in one or more screens of this group.

Results for COCC(C)n1c(C)cc(C(=O)COC(=O)c2cnc(Cl)c(Cl)c2)c1C (stereo not given) ?
TROY signal inh: 3.6; TWEAK Fn14 block: -1.8; LMP1 NFkB inh: 4.5

What do the screens show for `COc1ccc2c(=O)c(Oc3ccc(C(=O)O)cc3)c(C(F)(F)F)oc2c1`?
TROY signal inh: -40.0; TWEAK Fn14 block: 7.4; HSP90 refold inh: 71.8*; LMP1 NFkB inh: -12.0; HSF1 inh: -9.0; HSF1 activator: -6.4; HSP90 inh confirm: 7.4; luciferase ctr: -7.2

What do the screens show for `CCC(=O)Nc1cc(C(=O)OCC(=O)c2ccccc2)ccc1C`?
TROY signal inh: 15.2; TWEAK Fn14 block: 24.9; HSP90 refold inh: 20.3*; LMP1 NFkB inh: -11.4; HSF1 inh: -3.5; HSF1 activator: 13.4; HSP90 inh confirm: 44.9*; luciferase ctr: -34.1

How did COc1ccc(Cl)cc1Nc1nc(-c2sc(NC(=O)c3ccccc3)nc2C)cs1 do in these assays?
HSP90 refold inh: 40.1*; HSF1 inh: 5.1; HSF1 activator: 9.4; HSP90 inh confirm: 23.6*; luciferase ctr: -3.4

What do the screens show for `O=C(/C=C/[C@H]1O[C@@H](n2ccc(=O)[nH]c2=O)[C@H](O)[C@@H]1O)NC(c1ccccc1)c1ccccc1`?
TROY signal inh: 9.8; TWEAK Fn14 block: -2.4

What do the screens show for `O=C(CC[C@H]1O[C@@H](n2ccc(=O)[nH]c2=O)[C@H](O)[C@@H]1O)N1CCN(Cc2cccc3ccccc23)CC1`?
TROY signal inh: 6.4; TWEAK Fn14 block: 13.7

How did O=C(COc1ccccc1)Nc1nc(-c2ccc(S(=O)(=O)N3CCOCC3)cc2)cs1 do in these assays?
TROY signal inh: 37.4; TWEAK Fn14 block: 49.1; HSP90 refold inh: 6.8; LMP1 NFkB inh: 15.4; HSF1 inh: -3.0; HSF1 activator: -3.2

What do the screens show for `CC(C)(C)c1ccc(Cn2c(=O)cnc3ccccc32)cc1`?
TROY signal inh: 81.3*; TWEAK Fn14 block: 92.1*; HSP90 refold inh: 22.2*; LMP1 NFkB inh: 63.0*; HSF1 inh: -69.8*; HSF1 activator: -69.0; HSP90 inh confirm: 53.4*; luciferase ctr: 34.3*

How did CC1=C(C(=O)N(C)C)CC(CC(=O)NCc2cccs2)C(=O)N1Cc1ccc(C(C)(C)C)cc1 (stereo not given) do in these assays?
TROY signal inh: 2.2; TWEAK Fn14 block: 23.0

Results for Cc1ccc(C(C)NC(=O)Cc2cccs2)c(C)c1 (stereo not given) ?
TROY signal inh: -12.6; TWEAK Fn14 block: -0.9; HSP90 refold inh: 29.8*; LMP1 NFkB inh: 3.6; HSF1 inh: -2.9; HSF1 activator: -15.9; HSP90 inh confirm: -9.7; luciferase ctr: -11.0

What do the screens show for `O=C(NCCN1C(=O)S/C(=C\c2ccc(Cl)c(Cl)c2)C1=O)C1COc2ccccc2O1` (stereo not given)?
TROY signal inh: 22.7; TWEAK Fn14 block: 29.3; HSP90 refold inh: -3.2; LMP1 NFkB inh: -5.2; HSF1 inh: -4.1; HSF1 activator: -5.2

What do the screens show for `Cc1ccc(C(=O)/C=C2\NCC(C)NC2=O)cc1` (stereo not given)?
TWEAK Fn14 block: 54.1*; HSP90 refold inh: 37.4*; LMP1 NFkB inh: 23.5; HSF1 inh: 2.8; HSF1 activator: 19.7; HSP90 inh confirm: 56.2*; luciferase ctr: 43.1*

What do the screens show for `O=C(O)c1ccc(N/N=C/C(Br)=C/c2ccccc2)cc1`?
TROY signal inh: -5.9; TWEAK Fn14 block: 34.4; HSP90 refold inh: 24.1*; LMP1 NFkB inh: -66.3; HSF1 inh: 11.2; HSF1 activator: 29.9; HSP90 inh confirm: 50.3*; luciferase ctr: 34.6*

How did O=C1CC[C@H](OCc2ccccc2)CCN1[C@H](CSc1ccccc1)Cc1ccccc1 do in these assays?
TROY signal inh: -4.2; TWEAK Fn14 block: -5.5; HSP90 refold inh: 26.9*; LMP1 NFkB inh: 0.6; HSF1 inh: 11.5; HSF1 activator: -9.4; HSP90 inh confirm: -4.6; luciferase ctr: -14.3

How did O=C1N[C@@H](Cc2ccccc2)C(=O)N1CCN1CCOCC1 do in these assays?
TROY signal inh: 18.7; TWEAK Fn14 block: -9.3; HSP90 refold inh: 5.4; LMP1 NFkB inh: -2.0; HSF1 inh: -4.8; HSF1 activator: -2.4

What do the screens show for `CCOc1ccccc1C(=O)NCC(=O)N(C)CC(=O)Nc1ccc(N2CCOCC2)cc1`?
TROY signal inh: 8.5; TWEAK Fn14 block: -2.1; LMP1 NFkB inh: -0.6

How did CCc1cc(C(=O)c2ccccc2)c(N)s1 do in these assays?
TROY signal inh: 5.0; TWEAK Fn14 block: -0.9; HSP90 refold inh: 20.6*; LMP1 NFkB inh: -4.2; HSF1 inh: 4.5; HSF1 activator: -6.0; HSP90 inh confirm: -3.0; luciferase ctr: -9.8

Results for CCOc1ccc2c(c1)C(C)=CC(C)(C)N2S(=O)(=O)c1ccc(C)cc1 ?
TROY signal inh: 14.5; TWEAK Fn14 block: 35.2; HSP90 refold inh: 30.3*; LMP1 NFkB inh: 20.5; HSF1 inh: -14.1; HSF1 activator: -22.9; HSP90 inh confirm: 12.2; luciferase ctr: 4.1

Results for Nc1c(C(=O)Nc2cccc(C(=O)O)c2)sc2nc3c(cc12)CCCC3 ?
TROY signal inh: -49.3; TWEAK Fn14 block: 29.3; HSP90 refold inh: 91.4*; LMP1 NFkB inh: 57.2*; HSF1 inh: -2.8; HSF1 activator: -3.6; HSP90 inh confirm: 97.1*; luciferase ctr: 89.7*

What do the screens show for `COc1ccc(OC(=O)Nc2ccc([N+](=O)[O-])cc2OC)cc1`?
TROY signal inh: 16.1; TWEAK Fn14 block: -3.2; HSP90 refold inh: 20.0*; LMP1 NFkB inh: -10.5; HSF1 inh: -30.7; HSF1 activator: -40.3; HSP90 inh confirm: 0.1; luciferase ctr: -13.3

How did Cc1csc(NC(=O)c2ccccc2[N+](=O)[O-])n1 do in these assays?
TROY signal inh: -2.4; TWEAK Fn14 block: 7.7; HSP90 refold inh: -2.9; LMP1 NFkB inh: -1.5; HSF1 inh: -0.4; HSF1 activator: 0.1

How did CCc1ccc(S(=O)(=O)/N=C2\C=C(Nc3cccc(C(=O)O)c3)C(=O)c3ccccc32)cc1 do in these assays?
TROY signal inh: -6.7; TWEAK Fn14 block: 97.6*; HSP90 refold inh: 69.2*; LMP1 NFkB inh: -9.3; HSF1 inh: 7.6; HSF1 activator: 14.0; HSP90 inh confirm: 81.7*; luciferase ctr: -5.5

Results for CC1=CC(C)(C)Nc2ccc(OC(=O)c3ccco3)cc21 ?
TROY signal inh: 37.9; TWEAK Fn14 block: 87.8*; HSP90 refold inh: 17.3*; LMP1 NFkB inh: -36.2; HSF1 inh: -23.1; HSF1 activator: -29.7; HSP90 inh confirm: 32.5*; luciferase ctr: -8.7
